Results filed as inconclusive are left out. The source made the active and inactive calls. Calls come from the whole dose curve; as a rule, active = well fitted cell-killing curve with a large enough effect; inconclusive = small, poorly fitted or top-dose-only effect; inactive = flat fitted curve, though single readings scatter.
Assay: Cell Viability - LYMP1-002 - Assay at 16 hr (AID 948)
Details: LYMP1-002 lymphoblastoid cell viability; series mostly up to 92.2 µM
Excerpt: NIH Chemical Genomics Center [NCGC]
NIH Molecular Libraries Screening Centers Network [MLSCN]
National Institutes of Environmental Health Sciences [NIEHS]
National Toxicology Program [NTP]
We have developed a 1536-well cell-based assay for quantitative high throughput screening (qHTS) against a number of cell lines to determine in vitro cytotoxicity of small molecules. This particular assay uses a human lymphoblastoid cell line (LYMP1-002) purchased from Coriell Institute for Medical Research.
NCGC Assay Protocol Summary:
The CellTiter-Glo luminescent cell viability assay (Promega) is a homogeneous method to measure the number of viable cells in culture. The end point readout of this assay is based on quantitation of intracellular ATP, an indicator of metabolic activity, using the luciferase reaction. Luciferase catalyzes the oxidation of beetle Luciferin to oxyluciferin and light in the presence of ATP. The luminescent signal is proportional to amount of ATP present.
Using the CellTiter-Glo luminescent cell viability assay, the amount of cellular ATP was measured in the lymphoblastoid cell line with complete culture medium following compound treatment for 16 hours. The assay was performed in opaque white Kalypsys 1536-well plates. In the screen, tetraoctylammonium bromide was used as positive control. Library compounds were measured for their ability to cause acute toxicity in the cell line, as reflected by a decrease in intracellular ATP levels, in a concentration-dependent manner. […] AC50 values were determined from concentration-response data modeled with the standard Hill equation.
qHTS protocol for CellTiter Glo lymphoblastoid cellular assay
[Step] [Parameter] [Value] [Description]
1. Reagent; 5 uL; 2500 lymphoblastoid cells/well
2. Time; 5 hr; 37 C incubation
4. Controls; 23 nL; Tetraoctylammonium bromide 6.4pM to 92 uM
5. Time; 16 hr; 37 C incubation
6. Reagent; 5 uL; CellTiter Glo reagent
7. Time; 30 min; Room Temperature
8. Detection; Luminescence; Viewlux plate reader
Keywords: cell viability, cytotoxicity, lymphoblastoid cell line, luminescence, NTPHTS, NTPHTS_NCGC, NIEHS, DSSTox, MLSMR, MLSCN, NIH Roadmap, qHTS, NCGC

Row | Compound | outcome
1 | S=c1[nH]c2ccccc2[nH]1 | inactive
2 | O=C(O)c1cccc(Cl)c1 | inactive
3 | Nc1ccc([N+](=O)[O-])cc1N | inactive
4 | c1ccc(OCC2CO2)cc1 (stereo not given) | inactive
5 | BrCCc1ccccc1 | inactive
6 | N#CCCC#N | inactive
7 | c1ccc(NNc2ccccc2)cc1 | inactive
8 | Clc1cc(Cl)c(Cl)c(Cl)c1 | inactive
9 | CCCCCCCCCCCOC(=O)c1ccccc1C(=O)OCCCCCCCCCCC | inactive
10 | CC[N+](=O)[O-] | inactive
11 | ClC(Cl)c1ccccc1 | inactive
12 | N#C/C=C/C#N | inactive
13 | CCC(Cl)[N+](=O)[O-] (stereo not given) | inactive
14 | CC(C)[C@]12CC(=O)[C@H](C)[C@H]1C2 | inactive
15 | OCCBr | inactive
16 | Nc1cc(Cl)cc(Cl)c1 | inactive
17 | Oc1c(Cl)c(Cl)cc(Cl)c1Cl | inactive
18 | C=CC(=O)OCC(C)C | inactive
19 | [N-]=[N+]=[N-] | inactive
20 | O=[N+]([O-])c1ccc(Cl)c(Cl)c1Cl | inactive

Row | Compound | outcome
21 | N#CCCCCC#N | inactive
22 | O=C(O)C(Br)Br | inactive
23 | CN=C=O | inactive
24 | Nc1ccc([N+](=O)[O-])cc1[N+](=O)[O-] | inactive
25 | C/C=C/CC#N | inactive
26 | CCCCOC(=O)c1ccccc1N | inactive
27 | Oc1cc(Cl)c(Cl)c(Cl)c1Cl | inactive
28 | Oc1cc(Cl)c(Cl)c(Cl)c1 | inactive
29 | CCN(CC)CCO | inactive
30 | N#CCc1ccccc1 | inactive
31 | FC(Cl)(Cl)Cl | inactive
32 | ClCc1ccccn1 | inactive
33 | S=C1NCCN1 | inactive
34 | CN(C)C(=O)Cl | inactive
35 | CC(C)C#N | inactive
36 | Nc1ccc(Cc2ccc(N)cc2)cc1 | inactive
37 | CC12CC1(C)C(=O)N(c1cc(Cl)cc(Cl)c1)C2=O (stereo not given) | inactive
38 | Cc1ccc(N)cc1C | inactive
39 | c1ccc2c(c1)CCNC2 | inactive
40 | COc1cc(-c2ccc(N)c(OC)c2)ccc1N | inactive

Reference: PubChem BioAssay (NCATS)
